Shown are actives, neighbours in structure and some others; about 0.86% of the full set was active somewhere.
IDE cell inh: inhibits human insulin-degrading enzyme in HEK cells | AID 434962 | hit rate 0.41% among 320,000 | P14735 | FAbetaB cleavage, fluorescence polarization | inhibition, % at 5.59 µM;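 active means percent inhibition above the average of all tested compounds plus 3 SD, set per screening campaign, cut at about 16% in these data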;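 further: IDE supplied by intact live HEK cells; FP after avidin binding of uncleaved biotin substrate so inhibition keeps polarization high; 0% = DMSO wells and 100% = 60 µM reference IDE inhibitor Ii1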
TLR9-MyD88 block: TLR9-MyD88 interaction inhibition; CHO BLA complementation TLR9-MyD88, CCF4 FRET ratio; inhibition, % at 4.98 µM; hit rate 0.21% among 340,000; AID 504734;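 active means inhibition above the mean over all tested compounds plus 3 SD, cut at about 21% in these data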;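 further: 0% = DMSO only wells and 100% = clavulanate BLA inhibitor control wells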
TLR4-MyD88 BLA: inhibitors of human TLR4-MyD88 binding; O00206+Q99836; HeLa CL3-4 TLR4/MyD88 BLA complementation, FRET ratio; inhibition, % at 8.4 µM; hit rate 0.18% among 200,000; AID 861; in the data active means inhibition above about 25%;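 further: 0% = vehicle and 100% = reference inhibitor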
NOD2 RIPK2 PPI: NOD2-RIPK2 protein interaction inhibition. O43353. CHO BLA complementation NOD2-RIPK2, CCF4 ratio. hit rate 0.38% among 360,000. inhibition, % at 4.98 µM; in the data active means inhibition above about 21%;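 further: 0% = vehicle only and 100% = reference blocker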
IDE cell activ: activators of human insulin-degrading enzyme in cells; P14735; HEK cells, FAbeta-B cleavage, fluorescence polarization; 0% vehicle, 100% cell-free pure enzyme wells; activation, % at 5.96 µM; hit rate 0.073% among 340,000; AID 493087;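 active means activation above the mean of all tested compounds plus 3 SD, set per screening campaign, cut at about 17% in these data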
TLR9-MyD88 conf: confirmation of human TLR9-MyD88 binding inhibitors; AID 540250; inhibition, % at 4.98 µM; hit rate 51% among 680; CHO TLR9/MyD88 BLA complementation, CCF4 FRET ratio; shares compounds with TLR9-MyD88 block;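 active means mean inhibition across three repeats above about 21% taken from the earlier screen, limit read from the data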;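 further: blue over green emission ratio reports constitutive TLR9 MyD88 association via BLA complementation; 0% = DMSO vehicle wells and 100% = clavulanate BLA inhibitor wells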
BLA counter-1: beta-lactamase reporter inhibition, counter-screen artifact. shares compounds with TLR9-MyD88 block. CHO-BLA cells, CCF4 FRET ratio, BLA reporter. inhibition, % at 4.98 µM. hit rate 7% among 680;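 active means mean inhibition above a 50% cutoff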;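 further: counterscreen of TLR9-MyD88 hits on CMV-driven BLA in CHO-K1 cells; 0% = DMSO alone and 100% = clavulanate blocking BLA; higher means less blue over green ratio so more BLA blockade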
TLR9 CHO tox: CHO cell toxicity counter-screen for TLR9-MyD88 inhibitors; TLR9-MyD88 CHO cells cytotoxicity, luminescence; shares compounds with TLR9-MyD88 block; hit rate 39% among 680; inhibition, % at 4.98 µM; in the data active means inhibition above about 11%
NOD2-RIPK2 conf: NOD2-RIPK2 interaction inhibition confirmed | shares compounds with NOD2 RIPK2 PPI | CHO cells, NOD2-RIPK2 BLA complementation, CCF4 FRET | inhibition, % at 4.98 µM | hit rate 70% among 1,200;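 active means mean inhibition across replicates above a set limit taken from the earlier primary screen, cut at about 21% in these data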;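 further: 0% = DMSO-only wells and the high end = clavulanate BLA-blocked wells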
BLA counter-2: NOD2-RIPK2 counterscreen BLA reporter activity; inhibition, % at 4.98 µM; hit rate 57% among 1,200; shares compounds with NOD2 RIPK2 PPI; CHO BLA reporter, CCF4 FRET ratio;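 active means mean inhibition above the low-control mean inhibition plus three low-control SD, cut at about 11% in these data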;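 further: 0% = DMSO only wells and 100% = clavulanate high control wells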
Starred values were filed as active, the others as inactive; . = no result given; + = active, no number; ! = not active in a repeat.

SMILES	IDE cell inh	TLR9-MyD88 block	TLR4-MyD88 BLA	NOD2 RIPK2 PPI	IDE cell activ	TLR9-MyD88 conf	BLA counter-1	TLR9 CHO tox	NOD2-RIPK2 conf	BLA counter-2
COc1ccc(/C=C2/S/C(=N/S(=O)(=O)Cc3ccccc3)NC2=O)cc1OC	-1	2	.	-8	-2	.	.	.	.	.
OC[C@@H]1CN(Cc2ccc(Cl)cc2)C[C@H](n2cnc3c(N4CCN(c5ccccc5)CC4)ncnc32)O1	.	.	.	5	.	.	.	.	.	.
COc1ccc(C[C@@H]2OC3(C=CC(=O)C=C3)O[C@H]2Cc2ccc(OC)cc2)cc1	.	39*	.	92*	1	44*	33	98*	93*	38*
N=C1S/C(=C\c2ccccc2)C(=O)N1c1ccc(F)cc1	-2	1	3	-8	0	.	.	.	.	.
CCC(=O)NC(c1cccs1)c1cc([N+](=O)[O-])c2cccnc2c1O (stereo not drawn)	4	17	-2	3	-2	.	.	.	.	.
Cn1c2ccccc2c(=O)c2ccc(C#Cc3ccc(N)cc3)cc21	4	41*	.	55*	-3	32*	37	3	51*	60*
OCCCc1nc2n(n1)C(c1ccccc1)C=C(c1ccc(F)cc1)N2 (stereo not drawn)	3	39*	5	51*	4	21*	24	3	40*	45*
Cc1ccccc1NC(=O)Cc1nc(COC(=O)c2ccc(S(C)(=O)=O)c([N+](=O)[O-])c2)cs1	-1	25*	.	45*	1	17	6	84*	50*	11*
Nc1ccc2nc(-c3ccccc3)c(-c3ccccc3)nc2c1	3	38*	.	44*	-7	33*	35	2	60*	68*
O=[N+]([O-])c1ccc(N(c2ccccc2)c2ccccc2)cc1	6	39*	24	58*	-3	32*	34	6	62*	61*
CCCCCC(=O)N=Nc1c(O)[nH]c2ccc([N+](=O)[O-])cc12	1	23*	-5	+	4	-1	3	0	-2	-1
COc1ccc(/C=C/c2cc(C(=O)O)c3ccccc3n2)cc1	10	24*	.	48*	1	0	1	14*	14	13*
O=C1C(SCCO)=C(SCCO)C(=O)c2ccccc21	53*	64*	.	84*	-121	84*	17	99*	92*	34*
CC(=O)Nc1ccc2c(=O)n(-c3ccccc3)sc2c1	.	28*	.	31*	.	25*	3	92*	40*	11*
CN1CCN(C(=O)C2CC(=O)N(c3ccc(F)c(Cl)c3)C2)CC1 (stereo not drawn)	0	2	-10	1	5	.	.	.	.	.
CC(=O)Nc1ccc(NC(=O)c2nc(S(=O)(=O)Cc3ccccc3)ncc2Cl)cc1	6	34*	.	51*	-1	36*	30	95*	50*	34*
COc1ccc(N=Cc2c(O)c3ccccc3n2C(C)=O)cc1	-4	2	.	-5	-22	.	.	.	.	.
N#Cc1c(N)n(-c2ccccc2)c(=O)c2cc([N+](=O)[O-])ccc12	2	11	-10	4	0	.	.	.	.	.
COc1ccc([C@@H]2CC=C(C(=O)O)CN2S(=O)(=O)c2ccc(Cl)cc2)cc1	1	-2	.	-2	-7	.	.	.	.	.
Nc1c(C(=O)Nc2ccccc2F)sc2nc(-c3cccnc3)ccc12	0	38*	.	21*	-9	28*	30	4	46*	64*
COc1ccccc1OCCNC(=O)c1ccc(Br)cc1	-3	5	.	-6	4	.	.	.	.	.
COc1ccc(CNC(=O)CCCOc2cc(=O)n(C)c3ccccc23)cc1	0	6	10	2	4	.	.	.	.	.
Oc1c(Cl)cc(Cl)cc1/C=N/NC(=S)NC1CC2C=CC1C2 (stereo not drawn)	-1	24*	.	49*	3	24*	28	17*	43*	62*
N#C/C(=C/c1ccc(N2CCCCCC2)o1)c1ccc(Cl)cc1	0	24*	21	39*	-17	9	9	84*	28*	14*
CN(CCc1ccccc1)C(=O)c1ccc(NC(=O)Cc2ccc(NC(=O)C3CCN(C(=O)C4CCCCC4)CC3)cc2)cc1	.	-14	.	-6	-2	.	.	.	.	.
SMILES	IDE cell inh	TLR9-MyD88 block	TLR4-MyD88 BLA	NOD2 RIPK2 PPI	IDE cell activ	TLR9-MyD88 conf	BLA counter-1	TLR9 CHO tox	NOD2-RIPK2 conf	BLA counter-2
COC(=O)c1cn[nH]c1NC(=S)Nc1ccc(C)cc1Cl	6	23*	-8	50*	-3	8	4	4	27*	12*
COC(=O)c1scc2c(=O)cc(C(F)(F)F)[nH]c12	0	63*	.	72*	4	50*	55*	-2	74*	78*
Cc1ccc(S(=O)(=O)NCCN2CCOCC2)c(C)c1	-3	-10	.	0	-2	.	.	.	.	.
CCC1CCCCN1S(=O)(=O)c1ccc(NC(=O)c2nc(S(C)(=O)=O)ncc2Cl)cc1 (stereo not drawn)	5	53*	.	96*	-5	47*	31	98*	94*	48*
Cc1noc2ncnc(Sc3c(Cl)cccc3Cl)c12	6	23*	10	37*	3	22*	6	8	34*	-13
COC(=O)c1ccccc1NS(C)(=O)=O	-4	-4	.	2	0	.	.	.	.	.
O=C(C[n+]1ccccc1)N1CCCc2ccccc21	1	5	-6	-8	4	.	.	.	.	.
CCS(=O)(=O)c1ncc(Cl)c(C(=O)Nc2ccc(C)cc2)n1	1	45*	.	61*	1	42*	36	95*	65*	38*
CCOC(=O)Cc1c(C)c2ccc(N(CC)CC)cc2oc1=O	4	-8	-2	11	-2	.	.	.	.	.
O=C(Nc1csnn1)OCc1ccccc1	.	-10	.	-5	0	.	.	.	.	.
COc1cccc(/C=N/NC(=S)Nc2cccnc2)c1	8	8	3	7	3	.	.	.	.	.
COCCn1c2nc(=O)n(-c3ccccc3)c(=O)c-2nc2ccccc21	.	23*	.	36*	.	10	14	2	32*	32*
CC1=NN(C(N)=S)C(=O)C1N=Nc1ccccc1C(=O)O (stereo not drawn)	-7	3	.	-7	6	.	.	.	.	.
O=C(Cn1sc2ccccc2c1=O)Nc1ccc(Br)cc1	.	31*	.	28*	.	17	0	81*	34*	6

From PubChem BioAssay
